From PubChem
Rows were chosen to be rich in hits. Some 6.6% of all compounds tested hit in one or more screens of this group.
TGFb inhibitor – TGF-b pathway inhibition; Potency, µM (highest dose often 46.1 µM), for inactives: at the top dose activity, negative = inhibition, most hits filed as inhibitors; 410,000 tested, 1.2% active; HepG2 CAGA-GFP TGF-b/SMAD3 reporter, GFP fluorescence, 18 h; TGF-beta stimulated, 500 pg/mL final; AID 588855; note: % is set by controls: 0 for no effect and ±100 for the full control effect; nearly all actives have a fitted effect of over 65% in size
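Cell-based qHTS in HEPG2 carrying a CAGA-GFP Smad reporter; compounds added before 500 pg/mL final TGF-beta, 18 h incubation at 37 degrees C, GFP fluorescence quantified per cell by imaging cytometry.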
KB-3-1 cytotox – kills parental KB-3-1 adenocarcinoma cells; KB-3-1 viability, CellTiter-Glo ATP luminescence, 72 h; Potency, µM (series often up to 46.1 µM), most hits filed as cytotoxic; 400,000 tested, 1.4% active; note: % is set by controls: 0 for no effect and ±100 for the full control effect; nearly all actives have a fitted effect of over 60% in size
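Cytotoxicity measured as CellTiter-Glo luminescence after 72 h at 37 C. Compound titrations were pinned onto drug-naive KB-3-1 parental adenocarcinoma cells grown in DMEM with 10% FBS, and normalized data fitted to concentration-response curves.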
HepG2 tox – kills HepG2 cells in TGF-b inhibitor counter-screen; HepG2 CAGA-GFP viability, ATP luminescence, 18 h; Potency, µM (series often up to 46.1 µM), for the others: at the top dose activity change, negative = cytotoxicity, hits mostly cytotoxic; 410,000 tested, 0.76% active; AID 588856
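CellTiter-Glo luminescence gave cytotoxicity after 18 hours at 37 degrees C. The cells were HepG2 CAGA-GFP in 1% FBS DMEM, stimulated with 500 pg/mL TGF-beta after compound addition. %Activity was normalised to no-cell wells (complete cell-killing) and DMSO (no toxicity), and curves were fitted and classified.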
HT1080 IDH1KD tx – kills HT-1080 cells with IDH1 knockdown; HT-1080 IDH1 knockdown viability, ATP luminescence, 48 h; Potency, µM (titrated, usually from 46.1 µM), inactives show top-dose activity, negative = toxicity, hits mostly cytotoxic; 360,000 tested, 2% active; AID 686971;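 note: 0% = DMSO wells and -100% = cell-free medium wells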
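In this qHTS, HT-1080 cells depleted of IDH1 are exposed for 48 h at 37 °C to compound titrations. Toxicity is scored from CellTiter-Glo luminescence, with DMSO as full viability and medium alone as none.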
HT1080-NT tox – kills 2HG-producing HT-1080-NT fibrosarcoma cells; HT-1080-NT fibrosarcoma viability, CellTiter-Glo ATP luminescence, 48 h; Potency, µM (doses to about 46.1 µM), without a hit: top-dose activity, negative = less viability, usual class: cytotoxic; 360,000 tested, 1.6% active; AID 686970;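 note: NT is the 2HG producing partner of a matched IDH1 knockdown line; 0% = DMSO-treated cells and -100% = media-only wells without cells; nearly all actives have a fitted effect of over 55% in size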
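A 48-hour cytotoxicity screen used HT-1080-NT cells plated 2 hours before compound delivery. ATP-based CellTiter-Glo luminescence measured viability, normalized to DMSO and no-cell controls.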
KB-V1 cytotox – KB-V1 MDR subline cytotoxicity; Potency, µM (highest dose often 46.1 µM), hits mostly cytotoxic; KB-V1 MDR cells viability, CellTiter-Glo, 72 h; AID 1347076; 400,000 tested, 3.4% active; note: % is set by controls: 0 for no effect and ±100 for the full control effect; nearly all actives have a fitted effect of over 60% in size
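Compound-treated KB-V1 multidrug-resistant cells, 72 h, 37 degrees C; viability by CellTiter-Glo. Fitted qHTS curves give the values.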
* marks the source's active call; other numbers are inactive results; i = inactive; ? = inconclusive; . = no result given; [ ] = remark or other dose. Calls come from the whole dose curve; as a rule, active = well fitted curve in the direction sought with a large enough effect; inconclusive = small, poorly fitted or top-dose-only effect, or another doubt; inactive = no such curve, though single readings can be large; an effect the other way counts as inactive or inconclusive. Potency is the fitted concentration of half-maximal effect.

SMILES	TGFb inhibitor	KB-3-1 cytotox	HepG2 tox	HT1080 IDH1KD tx	HT1080-NT tox	KB-V1 cytotox
COc1ccc(C(=O)NC(=S)Nc2ccc(Cc3ccncc3)cc2)cc1	-26%	?	-17%	21µM*	18µM*	?
CCOC(=O)Cc1n[nH]c(=O)c2ccccc12	0%	i	-2%	-14%	-2%	i
N#CCc1c(C#N)c(N)nc(N2CCN(c3ccc(F)cc3)CC2)c1C#N	-21%	?	-8%	0%	-3%	12µM*
Cc1ccc2c(c1)Sc1c(ccc3ccccc13)N2	?	i	-7%	-21%	-3%	i
CCOC(=O)c1c(NC(=O)CSc2nnc(C)s2)sc2c1CCC(C)C2 (stereo not drawn)	?	i	-9%	-7%[9.24 µM]	-31%	10µM*
COc1ccc(N2CCN(C(=O)Cc3ncc(C(F)(F)F)cc3Cl)CC2)cc1	-7%	i	-28%	0%	-2%	21µM*
Cc1ccc(CSC2=Nc3ccccc3C3=NC(CCC(=O)NCc4cccs4)C(=O)N23)c(C)c1 (stereo not drawn)	37%	i	0%	.	.	i
Cc1nc(N2CCN(C(=O)c3ccco3)CC2)c2oc3ccccc3c2n1	2%	12µM*	-9%	?	?	?
CCN(CCCNC(=O)c1cc(Nc2ccccc2OC)nc2ccccc12)c1cccc(C)c1	?	i	-2%	.	.	i
Cc1ccc(Cl)cc1NC(=O)Cn1c(SCC(=O)NCc2ccccc2)nc2ccccc21	-8%	i	-2%	.	.	i
O=c1cc(O)c2sc(Nc3ccc(F)c(Cl)c3)nc2[nH]1	35%	21µM*	12%	10%	-1%	i
Cc1ccc2c(c1)cc(CN(Cc1cccnc1)C(=O)NCc1ccccc1)c1nnnn12	19%	?	-15%	2%	10%	2.6µM*
N#Cc1c(Nc2ccccc2)s[nH]c1=O	?	i	-6%	-11%	-27%	?
Cc1cnn(CCC(=O)NNC(=S)Nc2cccc(Cl)c2)c1	-17%	i	3%	0.71µM*	0.79µM*	i
CCOC(=O)C1=CC[C@@H](c2ccccc2)N(S(=O)(=O)c2ccc(C)cc2)[C@H]1C#N	?	i	-65%	?	16µM*	i
N=c1n(CC(=O)c2ccc(Br)cc2)c2ccccc2n1Cc1ccccc1	16µM*	?	-99%	-7%	-23%	?
OC(c1cc(C(F)(F)F)nc2c(Cl)cc(Cl)cc12)C1CCCCN1 (stereo not drawn)	?	?	-118%	?	?	?
CCOC(=O)N1CCN(C(=O)c2cnn(-c3cccc(F)c3)c2-n2cccc2)CC1	-2%	i	-9%	.	.	i
CCN(C(=O)c1cc2c(s1)-c1ccccc1OC2)c1cccc(C(F)(F)F)c1	2%	i	-15%	.	.	i
CC(C)c1cc(C(=O)NCCc2cccs2)c(N)s1	.	i	.	0%	-8%	i
COc1cccc(Cn2c(NCC(C)C)nc3c2c(=O)n(C)c(=O)n3C)c1	3%	i	-19%	?	?	3.3µM*
COc1ccc(NC(=O)CC2C(=O)N(c3cccc(OC)c3)C(=O)N2CCC2=CCCCC2)cc1 (stereo not drawn)	-28%	?	-5%	.	.	i
CCC(=O)N1CCc2cc(Br)cc(S(=O)(=O)N3CCC(C(=O)Nc4ccccc4F)CC3)c21	-29%	i	-28%	.	.	i
Oc1ccc(Cl)cc1/C=C/c1ccc2cccc(O)c2n1	?	?	-65%	21µM*	?	i
Cc1ccc(N2CCN(C(=O)c3nn(C)c4c3CSc3ccccc3-4)CC2C)cc1 (stereo not drawn)	?	.	-37%	.	.	.
CSc1nnc(-c2sc3cc(Cl)ccc3c2Cl)n1C	1%	?	1%	2%	0%	18µM*
